Reference: PubChem BioAssay (NCI)
“And” between values parts separate entries of the source, which are not always exact repeats. Equal values may be shown once. The panel holds about 83,000 compounds, 20% with a hit somewhere; the sample as a whole holds those more often.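 Activity criterion: percent growth below 10, measured after cells in 96-well plates were exposed to a single compound concentration for 48 hours.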 The source made the active and inactive calls.

Tests used:
Assay in all cases: NCI-60 one-dose screen, 48 h (100 = growth as untreated, 0 = no growth, -100 = all killed)
Details in all cases: 10 µM unless noted
SR leukemia = system: SR leukemia
RPMI-8226 leukemia = system: RPMI-8226 leukemia
OVCAR-8 ovarian = system: OVCAR-8 ovarian
OVCAR-5 ovarian = system: OVCAR-5 ovarian
OVCAR-4 ovarian = system: OVCAR-4 ovarian
SK-OV-3 ovarian = system: SK-OV-3 ovarian
IGROV1 ovarian = system: IGROV1 ovarian
OVCAR-3 ovarian = system: OVCAR-3 ovarian
HS 578T breast = system: HS 578T breast
NCI/ADR-RES ovarian = system: NCI/ADR-RES ovarian

Structure (SMILES)	growth (SR leukemia)	growth (RPMI-8226 leukemia)	growth (OVCAR-8 ovarian)	growth (OVCAR-5 ovarian)	growth (OVCAR-4 ovarian)	growth (SK-OV-3 ovarian)	growth (IGROV1 ovarian)	growth (OVCAR-3 ovarian)	growth (HS 578T breast)	growth (NCI/ADR-RES ovarian)
CC1CC(O)CC(C)(C)C1.CC1CC(O)CC(C)(C)C1.CC1CC(O)CC(C)(C)C1.CC1CC(O)CC(C)(C)C1.[Ti] (stereo not drawn)	81.1% (inactive)	96.5% (inactive)	106% (inactive)	114% (inactive)	127% (inactive)	91.4% (inactive)	101% (inactive)	122% (inactive)	99.9% (inactive)	99.1% (inactive)
O=C1C=CC(n2cc(F)c(=O)[nH]c2=O)O1 (stereo not drawn)	13.1% (inactive)	62% (inactive)	62.3% (inactive)	128% (inactive)	74.9% (inactive)	68.2% (inactive)	103% (inactive)	57.5% (inactive)	90.9% (inactive)	85.1% (inactive)
O=[N+]([O-])c1cccc2ccc(N/N=C/c3ccccc3O)nc12	60.4% (inactive)	6.55% (active) and 93.4% (inactive)	91.9% (inactive) and 95% (inactive)	113% (inactive) and 116% (inactive)	93.3% (inactive) and 100% (inactive)	108% (inactive) and 111% (inactive)	-10.5% (active)	40.5% (inactive) and 101% (inactive)	83.6% (inactive) and 98.7% (inactive)	59% (inactive) and 106% (inactive)
C/C(=C\c1ccccc1)C(O)C(=O)c1nc2ccc([N+](=O)[O-])cc2[nH]c1=O (stereo not drawn)	102% (inactive)	90.2% (inactive)	96.6% (inactive)	96% (inactive)	114% (inactive)	105% (inactive)	102% (inactive)	113% (inactive)	94.7% (inactive)	87.7% (inactive)
CCOCCC(=O)O	109% (inactive)	107% (inactive)	109% (inactive)	101% (inactive)	104% (inactive)	102% (inactive)	114% (inactive)	115% (inactive)	98.7% (inactive)	107% (inactive)
N#Cc1c[nH]n2ccnc12	120% (inactive)	112% (inactive)	98.2% (inactive)	107% (inactive)	118% (inactive)	95.3% (inactive)	93.1% (inactive)	110% (inactive)	117% (inactive)	105% (inactive)
CCC(C)NC(=O)c1ccccc1C (stereo not drawn)	111% (inactive)	105% (inactive)	102% (inactive)	79.6% (inactive)	109% (inactive)	97.5% (inactive)	94.1% (inactive)	110% (inactive)	96.8% (inactive)	92.7% (inactive)
OCCS	90.5% (inactive)	104% (inactive)	103% (inactive)	104% (inactive)	101% (inactive)	101% (inactive)	110% (inactive)	105% (inactive)	106% (inactive)	102% (inactive)
O=C(O)c1cc(=O)[nH]c(=O)[nH]1	104% (inactive)	98.2% (inactive) and 71.6% (inactive)	102% (inactive) and 76.4% (inactive)	101% (inactive) and -23.6% (active)	107% (inactive) and 101% (inactive)	104% (inactive) and 112% (inactive)	103% (inactive)	114% (inactive) and 112% (inactive)	107% (inactive) and 94.8% (inactive)	107% (inactive) and -33.1% (active)
CC(=O)Nc1ccc2oc(=O)ccc2c1	82.3% (inactive)	104% (inactive)	106% (inactive)	102% (inactive)	106% (inactive)	102% (inactive)	105% (inactive)	110% (inactive)	109% (inactive)	116% (inactive)
O=C1c2ccccc2C(c2ccccc2)C1c1ccccc1 (stereo not drawn)	86.3% (inactive)	63.4% (inactive)	103% (inactive)	101% (inactive)	86.1% (inactive)	93.5% (inactive)	91.1% (inactive)	105% (inactive)	106% (inactive)	94.8% (inactive)
Cn1c(-c2ccccc2)cc(=O)cc1-c1ccccc1	69.5% (inactive)	78.9% (inactive)	80.1% (inactive)	79.2% (inactive)	85.6% (inactive)	92.4% (inactive)	88% (inactive)	122% (inactive)	105% (inactive)	82.2% (inactive)
O=C(c1ccncc1)c1c(Cc2ccccc2)ccc2ccccc12	107% (inactive)	85.1% (inactive)	82.5% (inactive)	87.5% (inactive)	82.7% (inactive)	120% (inactive)	18% (inactive)	98% (inactive)	95.3% (inactive)	88.2% (inactive)
COc1cc2oc3cc(=O)cc4oc(-c5ccccc5)cc(c2c2c1CCC(c1ccccc1)O2)c43 (stereo not drawn)	69.6% (inactive)	61.4% (inactive)	87% (inactive)	106% (inactive)	84.8% (inactive)	92.8% (inactive)	70.3% (inactive)	106% (inactive)	65.7% (inactive)	86.6% (inactive)
Cc1cc(NC(=O)NC(=O)c2ccccc2N(C)C)ccc1Oc1ncc(Br)cn1	11.9% (inactive) and 22.4% (inactive)	-9.68% (active) and 20.4% (inactive)	51.9% (inactive)	34.1% (inactive) and 78.5% (inactive)	15.8% (inactive) and 48.7% (inactive)	45% (inactive) and 59.9% (inactive)	-12% (active) and 54.7% (inactive)	0.0582% (active) and 16.2% (inactive)	23.8% (inactive) and 40% (inactive)	5.74% (active) and 23.3% (inactive)
CCCC(=O)OCC(COC(=O)CCC)OC(=O)CCC	105% (inactive)	98.1% (inactive)	101% (inactive)	102% (inactive)	97.6% (inactive)	103% (inactive)	105% (inactive)	105% (inactive)	98.6% (inactive)	100% (inactive)
COC(=O)c1nc(N)nc(C(=O)OC)c1C(=O)c1ccc(F)cc1	112% (inactive)	112% (inactive)	107% (inactive)	114% (inactive)	110% (inactive)	108% (inactive)	111% (inactive)	116% (inactive)	102% (inactive)	109% (inactive)
C(=N\OCCc1ccccc1)/c1ccccn1	96.5% (inactive) and 84.3% (inactive)	117% (inactive) and 98.3% (inactive)	108% (inactive) and 103% (inactive)	101% (inactive) and 102% (inactive)	114% (inactive) and 113% (inactive)	123% (inactive)	111% (inactive)	105% (inactive) and 104% (inactive)	117% (inactive) and 105% (inactive)	117% (inactive) and 104% (inactive)
CCOC(=O)c1ccncc1	101% (inactive)	106% (inactive)	112% (inactive)	107% (inactive)	117% (inactive)	105% (inactive)	111% (inactive)	105% (inactive)	101% (inactive)	110% (inactive)
Cc1nc(Nc2ccc(Cl)cc2)c2cnn(-c3ccccc3)c2n1	101% (inactive)	108% (inactive)	104% (inactive)	108% (inactive)	103% (inactive)	116% (inactive)	112% (inactive)	106% (inactive)	97.9% (inactive)	98.2% (inactive)
CCOP(=O)(OCC)/C(C#N)=C/c1c(C)[nH]c2ccccc12	94.8% (inactive)	88.8% (inactive)	94.8% (inactive)	103% (inactive)	41% (inactive)	100% (inactive)	105% (inactive)	105% (inactive)	90.8% (inactive)	97.9% (inactive)
Nc1[nH][nH]c(=O)c1N=Nc1ccccc1	125% (inactive) and 98.6% (inactive)	110% (inactive)	102% (inactive) and 108% (inactive)	101% (inactive) and 109% (inactive)	99.6% (inactive)	101% (inactive) and 107% (inactive)	109% (inactive) and 104% (inactive)	106% (inactive) and 111% (inactive)	107% (inactive) and 130% (inactive)	106% (inactive) and 105% (inactive)
O=C1C=CC(=O)N1Cc1ccco1	74.7% (inactive)	107% (inactive)	85.6% (inactive)	62.1% (inactive)	106% (inactive)	94.2% (inactive)	69.7% (inactive)	113% (inactive)	117% (inactive)	76.6% (inactive)
OC1CCCN(Cc2ccccc2)C1 (stereo not drawn)	88.6% (inactive)	90.5% (inactive)	105% (inactive)	108% (inactive)	129% (inactive)	99.7% (inactive)	112% (inactive)	113% (inactive)	118% (inactive)	101% (inactive)
CC(=O)Nc1ccc(OC(C)=O)cc1	115% (inactive)	-25.4% (active) and 104% (inactive)	8% (active) and 101% (inactive)	35.7% (inactive) and 97.5% (inactive)	98.7% (inactive)	-4.1% (active) and 121% (inactive)	23.7% (inactive) and 113% (inactive)	2.02% (active) and 113% (inactive)	29.7% (inactive) and 118% (inactive)	-11.9% (active) and 106% (inactive)
CC(O)CCNC(c1ccccc1)C(O)c1ccccc1 (stereo not drawn)	105% (inactive)	89.7% (inactive)	104% (inactive)	109% (inactive)	107% (inactive)	107% (inactive)	95.9% (inactive)	132% (inactive)	110% (inactive)	110% (inactive)
O=c1[nH]c(=O)c2[nH]c(=O)[nH]c2[nH]1	114% (inactive)	101% (inactive)	102% (inactive)	99.7% (inactive)	109% (inactive)	115% (inactive)	106% (inactive)		102% (inactive)	106% (inactive)
Cc1cc2ccccc2c2cc3ccccc3cc12	40.8% (inactive)	105% (inactive)	98.9% (inactive)	86.9% (inactive)	94.5% (inactive)	90.6% (inactive)	61.8% (inactive)	100% (inactive)	95.2% (inactive)	98.8% (inactive)
O=C(NC(=O)c1ccc(F)c(Cl)c1)NC1CC1	91.4% (inactive)	98% (inactive) and 102% (inactive)	98.8% (inactive) and 103% (inactive)	109% (inactive) and 105% (inactive)	119% (inactive) and 93.4% (inactive)	114% (inactive) and 105% (inactive)	113% (inactive) and 109% (inactive)		102% (inactive) and 96.6% (inactive)	107% (inactive) and 103% (inactive)
COc1ccc(CCNC(=S)NN)cc1OC	104% (inactive)	99% (inactive)	103% (inactive)	104% (inactive)	99.3% (inactive)	121% (inactive)	107% (inactive)	108% (inactive)	102% (inactive)	102% (inactive)
